Laboratory results reported in PubChem BioAssay (NCATS).
Records with an inconclusive call do not appear. Entries that show only a call come without a potency. The source made the active and inactive calls. Unless noted, the call rests on the fitted dose curve; in most records, active means well fitted curve in the direction sought with a large enough effect; inconclusive means small, poorly fitted or top-dose-only effect, or another doubt; inactive means no such curve, though single readings can be large; an effect the other way counts as inactive or inconclusive.

Columns and labels:
[1] = MultiTox-Fluor Cytotoxicity Assay - LYMP1-001 - Dead Cells (AID 946);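 further: cells exposed to compound for 16 h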; further: potency means the concentration at half of the fitted maximal effect
Method in brief: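 Seed 2500 LYMP1-001 cells/well, incubate 5 hr at 37 C; add compound, 16 hr at 37 C; add MultiTox-Fluor reagent, 60 min RT; read dead-cell fluorescence Ex/Em=485/520. Normalize to DMSO and 15 uM tetraoctylammonium bromide.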

[2] = MultiTox-Fluor Cytotoxicity Assay - LYMP1-001 - Live Cells (AID 947); further: potency means the concentration at half of the fitted maximal effect
[3] = Cell Viability - LYMP1-002 - Assay at 16 hr (AID 948); further: potency means the concentration at half of the fitted maximal effect
Method in brief: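 In this qHTS, lymphoblastoid LYMP1-002 cells (human) receive compounds for 16 hr at 37 C. Viability is taken from CellTiter-Glo ATP luminescence, and AC50 derives from standard Hill fits.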

[4] = MultiTox-Fluor Cytotoxicity Assay - LYMP1-002 - Live Cells (AID 955);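 further: cells exposed to compound for 16 hours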; further: potency means the concentration at half of the fitted maximal effect
Method in brief: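 Cells were seeded at 2500 per well and incubated 5 hr. Compounds were then added for 16 hr at 37 C, followed by MultiTox-Fluor reagent for 60 min at room temperature and fluorescence reading of viable-cell protease signal.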

[5] = MultiTox-Fluor Cytotoxicity Assay - LYMP1-002 - Dead Cells (AID 960); further: nearly all actives have a fitted effect of over 60% in size; further: potency means the concentration at half of the fitted maximal effect
Method in brief: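 Cells were plated, rested 5 hr, then treated with compound dilution series for 16 hr at 37 C. After adding substrate reagent and 60 min at room temperature, dead-cell protease fluorescence gave concentration-response curves fitted by the Hill equation.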

[6] = MultiTox-Fluor Cytotoxicity Assay - LYMP1-003 - Dead Cells (AID 961);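 further: cells exposed to compound for 16 h at 37 °C; nearly all actives have a fitted effect of over 70% in size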; further: potency means the concentration at half of the fitted maximal effect
Method in brief: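 LYMP1-003 lymphoblastoid, 2500 cells/well, 5 hr settle then 16 hr cpd at 37 C; MultiTox-Fluor reagent 60 min RT; Ex/Em 485/520 dead-cell signal; norm. DMSO = 0%, 15 uM tetraoctylammonium bromide = 100%; Hill AC50.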

[7] = MultiTox-Fluor Cytotoxicity Assay - LYMP1-003 - Live Cells (AID 962);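 further: cells exposed to compound for 16 hours at 37 °C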; further: potency means the concentration at half of the fitted maximal effect
Method in brief: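 Acute cytotoxicity is scored as a drop in live-cell protease activity in human lymphoblastoid LYMP1-003 cells after 16 hr compound exposure at 37 C. AC50 values come from Hill-equation modelling of concentration-response data.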

[8] = Cell Viability - LYMP1-003 - Assay at 40 hr (AID 964); further: nearly all actives have a fitted effect of over 60% in size; further: potency means the concentration at half of the fitted maximal effect
Method in brief: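 Luminescent ATP signal (CellTiter-Glo) served as the viability read-out after 40 hr compound treatment of human lymphoblastoid LYMP1-003 cells at 37 C. Decreases in ATP were fitted with the Hill equation to give AC50.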

[9] = Cell Viability - LYMP2-003 (AID 965);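 further: cells exposed to compounds for 24 h before reading; nearly all actives have a fitted effect of over 50% in size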; further: potency means the concentration at half of the fitted maximal effect
Method in brief: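 qHTS, human lymphoblastoid line, 2500 cells/well, complete medium. 24 h drug, 37 C. ATP-based luminescent readout; Hill-fit AC50.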

[10] = Cell Viability - LYMP2-004 (AID 966);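 further: cells exposed to compound for 24 h; nearly all actives have a fitted effect of over 65% in size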; further: potency means the concentration at half of the fitted maximal effect
Method in brief: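 qHTS cytotoxicity: human lymphoblastoid line, 24 hr compound treatment, 37 C, complete medium. Viability read as cellular ATP via luciferase luminescence; tetraoctylammonium bromide served as positive control.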

[11] = Cell Viability - LYMP2-009 (AID 968);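 further: cells exposed to compound for 24 h at 37 °C; nearly all actives have a fitted effect of over 55% in size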; further: potency means the concentration at half of the fitted maximal effect
[12] = Cell Viability - LYMP2-011 (AID 969); further: nearly all actives have a fitted effect of over 60% in size; further: potency means the concentration at half of the fitted maximal effect
Method in brief: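 In this qHTS cytotoxicity format, compounds are tested across concentrations on human lymphoblastoid cells in complete medium for 24 hours at 37 C. Viability is taken as cellular ATP measured by luciferase luminescence.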

[13] = Cell Viability - LYMP2-013 (AID 970);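 further: cells exposed to compound for 24 h at 37 °C; nearly all actives have a fitted effect of over 55% in size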; further: potency means the concentration at half of the fitted maximal effect
Method in brief: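 Cytotoxicity is scored as a concentration-dependent drop in intracellular ATP in human lymphoblastoid cells after 24 hr compound exposure at 37 C. ATP is quantified by luciferase luminescence, and AC50 values come from Hill-equation modeling.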

[14] = Cell Viability - LYMP2-015 (AID 971);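 further: cells exposed to compound for 24 h; nearly all actives have a fitted effect of over 55% in size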; further: potency means the concentration at half of the fitted maximal effect
Method in brief: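 Cells are seeded at 2500 per well and incubated 5 hr at 37 C. Compounds are added across a concentration series for 24 hr at 37 C. CellTiter-Glo is added, and luminescence is read after 30 min at room temperature.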

[15] = Cell Viability - LYMP2-017 (AID 972); further: nearly all actives have a fitted effect of over 55% in size; further: potency means the concentration at half of the fitted maximal effect
Method in brief: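 Cytotoxicity is scored as a concentration-dependent drop in cellular ATP in a human lymphoblastoid line after 24 hr treatment at 37 C. Values are AC50s from Hill-equation modelling.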

[16] = Cell Viability - LYMP2-019 (AID 973); further: potency means the concentration at half of the fitted maximal effect
Method in brief: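 Cytotoxicity is scored as a concentration-dependent drop in cellular ATP after cells (2500/well) receive compound for 24 hr at 37 C. Tetraoctylammonium bromide serves as positive control.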

[17] = Cell Viability - LYMP2-021 (AID 974); further: potency means the concentration at half of the fitted maximal effect
Method in brief: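 Loss of cellular ATP, measured with a luciferase-based CellTiter-Glo readout, serves as the toxicity signal in human lymphoblastoid cells treated for 24 hours at 37 C. Potency is reported as AC50 from a standard Hill model.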

[18] = biological target: Pyruvate kinase PKM (Homo sapiens) (UniProt P14618); assay: qHTS Assay for Activators of Human Muscle Pyruvate Kinase (AID 954; active means well fitted curve in the direction sought with a large enough effect, not every such curve was filed as active)
Method in brief: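 PKM2, human, >95% pure, 0.1 nM; PEP 0.5 mM (Km), ADP 0.1 mM; 50 mM imidazole pH 7.2, 50 mM KCl, 0.01% Tween 20, 0.05% BSA; 1 h RT; luciferase luminescence readout.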

Sequence of Pyruvate kinase PKM (Homo sapiens) (P14618 whole entry, looked up): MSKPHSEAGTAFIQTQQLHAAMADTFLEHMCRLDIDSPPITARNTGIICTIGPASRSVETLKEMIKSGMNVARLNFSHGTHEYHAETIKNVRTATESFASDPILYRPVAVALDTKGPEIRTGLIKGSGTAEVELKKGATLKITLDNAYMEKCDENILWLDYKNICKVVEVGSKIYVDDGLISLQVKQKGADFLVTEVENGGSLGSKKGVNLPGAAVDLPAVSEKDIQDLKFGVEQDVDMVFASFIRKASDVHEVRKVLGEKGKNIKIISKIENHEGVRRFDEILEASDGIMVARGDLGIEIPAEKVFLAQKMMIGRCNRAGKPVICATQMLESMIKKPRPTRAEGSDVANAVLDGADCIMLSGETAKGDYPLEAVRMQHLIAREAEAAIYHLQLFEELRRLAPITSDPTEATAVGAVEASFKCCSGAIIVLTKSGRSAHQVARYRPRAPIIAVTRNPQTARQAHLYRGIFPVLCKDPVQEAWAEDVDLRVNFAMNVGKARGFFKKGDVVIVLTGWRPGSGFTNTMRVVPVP

| SMILES | Potency [1] | Potency [2] | Potency [3] | Potency [4] | Potency [5] | Potency [6] | Potency [7] | Potency [8] | Potency [9] | Potency [10] | Potency [11] | Potency [12] | Potency [13] | Potency [14] | Potency [15] | Potency [16] | Potency [17] | outcome [18] |
| --- | --- | --- | --- | --- | --- | --- | --- | --- | --- | --- | --- | --- | --- | --- | --- | --- | --- | --- |
| CN(C)c1ccc(C(=C2C=CC(=[N+](C)C)C=C2)c2ccccc2)cc1 | 501 nM (active) | 1000 nM (active) | 1580 nM (active) | 1580 nM (active) | 1580 nM (active) | 2000 nM (active) | 2000 nM (active) | 631 nM (active) | 501 nM (active) | 316 nM (active) | 398 nM (active) | 316 nM (active) | 501 nM (active) | 316 nM (active) | 501 nM (active) | 501 nM (active) | 398 nM (active) | – |
| O=C(O)CC[C@@H](C(=O)O)N1C(=O)c2ccccc2C1=O | – | – | – | – | – | – | – | – | – | – | – | – | – | – | – | – | – | inactive |
| O=C(O)c1cc([N+](=O)[O-])ccc1NCCCc1ccccc1 | – | – | – | – | – | – | – | – | – | – | – | – | – | – | – | – | – | inactive |
| CC1(C)S[C@@H]2[C@H](NC(=O)[C@H](N)c3ccccc3)C(=O)N2[C@H]1C(=O)O | inactive | inactive | inactive | inactive | inactive | inactive | inactive | inactive | inactive | inactive | inactive | inactive | inactive | inactive | inactive | inactive | inactive | – |
| O=C(O)/C=C\C(=O)O | inactive | inactive | inactive | inactive | inactive | inactive | inactive | inactive | inactive | inactive | inactive | inactive | inactive | inactive | inactive | inactive | inactive | – |
| Nc1ccc(O)c([N+](=O)[O-])c1 | inactive | inactive | inactive | inactive | – | inactive | inactive | – | inactive | inactive | inactive | inactive | inactive | – | inactive | – | inactive | – |
| CC(C)NCC(O)COc1cccc2ccccc12 (stereo unspecified) | inactive | inactive | inactive | inactive | – | inactive | inactive | inactive | inactive | inactive | – | inactive | inactive | inactive | inactive | inactive | inactive | – |
| Nc1ccc([N+](=O)[O-])cc1O | inactive | inactive | inactive | inactive | inactive | inactive | inactive | inactive | inactive | inactive | inactive | inactive | inactive | inactive | inactive | inactive | inactive | – |
| c1ccc2sc(SSc3nc4ccccc4s3)nc2c1 | inactive | inactive | inactive | inactive | inactive | inactive | inactive | inactive | inactive | inactive | inactive | inactive | inactive | inactive | inactive | inactive | inactive | – |
| N.N.O=C(O)C1(C(=O)O)CCC1.[Pt] | – | – | – | – | – | – | – | – | – | – | – | – | – | – | – | – | – | inactive |
| CC1(C)CCC=[N+]1[O-] | – | – | – | – | – | – | – | – | – | – | – | – | – | – | – | – | – | inactive |
| COc1cc(CNC(=O)CCCC/C=C/C(C)C)ccc1O | inactive | inactive | inactive | inactive | – | inactive | inactive | – | inactive | inactive | inactive | inactive | inactive | inactive | inactive | inactive | inactive | – |
| Oc1ccccc1O | inactive | inactive | – | inactive | – | – | – | – | inactive | – | – | – | – | – | inactive | inactive | – | inactive |
| c1ccc(-c2ccccn2)nc1 | – | – | – | – | – | – | – | – | – | – | – | – | – | – | – | – | – | inactive |
| NCCO | inactive | inactive | inactive | inactive | inactive | inactive | inactive | inactive | inactive | inactive | inactive | inactive | inactive | inactive | inactive | inactive | inactive | – |
| CCCOC(=O)c1ccc(O)cc1 | inactive | inactive | inactive | inactive | inactive | inactive | inactive | inactive | inactive | inactive | inactive | inactive | inactive | inactive | inactive | inactive | inactive | – |
| Nc1ccc(O)c(C(=O)O)c1 | inactive | inactive | inactive | inactive | inactive | inactive | inactive | inactive | inactive | inactive | inactive | inactive | inactive | inactive | inactive | inactive | inactive | – |
